Source: PubChem BioAssay AID2330 (Broad Institute, 2010)
The whole screen tested about 37,000 compounds, of which about 2,800 (7.6%) were called active. Not shown: some 1% with an inconclusive outcome. What follows is part of a selection rich in actives, with near analogues and random picks from the rest. Values without a mark were called inactive. Rule as the data show it: active = inhibition above about 80%; inconclusive = no clear call, values can overlap the other calls; inactive = below that.

Test: NOMO-1 AML cell viability reduction, primary screen, STK33 inhibitor project, CellTiter-Glo luminescence (AID 2330)
Conditions: NOMO-1 AML viability, 72 h, hits give high values, concentration not given here

Row | SMILES | inhibition
1 | C[C@@H]1CN([C@H](C)CO)C(=O)c2cc(NC(=O)C3CC3)ccc2O[C@@H]1CN(C)C | -2.07%
2 | Cc1ccc(S(=O)(=O)N(C)C[C@H]2Oc3ccc(NC(=O)C4CC4)cc3C(=O)N([C@H](C)CO)C[C@H]2C)cc1 | 32.5%
3 | O=C(c1cc2ccccc2oc1=O)N(Cc1ccc(F)cc1)Cc1ccco1 | -0.0617%
4 | O=c1n(Cc2ccccc2)c2ccccc2n1Cc1ccccc1 | 23%
5 | Cc1ccc(Cl)cc1NC(=O)CN(c1cccc(Cl)c1C)S(C)(=O)=O | 47.6%
6 | C[C@H]1CN([C@@H](C)CO)C(=O)c2cc(NC(=O)Cc3cn(C)c4ccccc34)ccc2O[C@H]1CN(C)Cc1ccc(Cl)c(Cl)c1 | 84% (active)
7 | C[C@@H]1CN([C@@H](C)CO)C(=O)c2cccc(NC(=O)c3ccc(-c4nccs4)cc3)c2O[C@H]1CN(C)C(=O)Nc1ccccc1 | -9.67%
8 | C[C@@H]1CCCCO[C@@H](CN(C)C)[C@@H](C)CN([C@H](C)CO)C(=O)c2cc(NC(=O)c3ccncc3)ccc2O1 | 17.5%
9 | C/C=C(/C)C(=O)O[C@H]1CC(C)(C)C[C@H]2C3=CCC4[C@@]5(C)CC[C@H](O[C@@H]6O[C@H](C(=O)O)[C@@H](O[C@@H]7O[C@H](CO)[C@H](O)[C@H](O)[C@H]7O[C@@H]7O[C@H](CO)[C@@H](O)[C@H](O)[C@H]7O)[C@H](O)[C@H]6O[C@@H]6O[C@@H](C)[C@H](O)[C@@H](O)[C@H]6O)C(C)(C)C5CC[C@@]4(C)[C@]3(C)[C@@H](O)[C@@H](O)[C@@]12CO (stereo partly drawn) | 119% (active)
10 | C[C@H]1CN([C@@H](C)CO)C(=O)Cc2cc(NC(=O)Nc3cccc4ccccc34)ccc2O[C@@H]1CN(C)S(C)(=O)=O | 0.688%
11 | CC(=O)Nc1ccc(NC(=O)COc2ccccc2C(=O)Nc2cccc(Cl)c2Cl)cc1 | -3.66%
12 | O=C(CN(C1CCCCC1)S(=O)(=O)c1ccc(Cl)cc1)Nc1ccccc1C(F)(F)F | 25.5%
13 | COc1ccc(NC(=O)CN2CCN(S(=O)(=O)c3ccc4ccccc4c3)CC2)cc1 | 8.78%
14 | COc1cc(NC(=O)COc2cc(C)c(Br)c(C)c2)c(OC)cc1Cl | 6.99%
15 | C[C@@H]1CN([C@H](C)CO)C(=O)c2cccc(NS(=O)(=O)c3cn(C)cn3)c2O[C@H]1CN(C)Cc1ccc(C(=O)O)cc1 | -16.7%
16 | O=C1C2=C(Nc3ccccc3S(=O)(=O)C2c2ccc(Cl)cc2)c2ccccc21 (stereo not drawn) | 121% (active)
17 | C[C@@H]1CN([C@H](C)CO)C(=O)Cc2cc(NC(=O)CCN3CCOCC3)ccc2O[C@H]1CN(C)C | 13.7%
18 | C[C@H]1CN([C@@H](C)CO)C(=O)Cc2cc(NC(=O)NC3CCCCC3)ccc2O[C@@H]1CN(C)Cc1ccc(Oc2ccccc2)cc1 | 94.9% (active)
19 | COc1ccc(S(=O)(=O)N(C)C[C@H]2Oc3ccc(NS(=O)(=O)c4ccc(C)cc4)cc3CC(=O)N([C@@H](C)CO)C[C@@H]2C)cc1 | 16.4%
20 | CC(C)NC(=O)Nc1ccc2c(c1)C(=O)N([C@@H](C)CO)C[C@@H](C)[C@H](CN(C)Cc1ccc(-c3ccccc3)cc1)O2 | 36.3%
21 | Cc1noc(C)c1NC(=O)Nc1ccc2c(c1)C(=O)N([C@@H](C)CO)C[C@@H](C)[C@@H](CN(C)CC1CCCCC1)O2 | -6.14%
22 | CN1C(=O)C(Cc2ccccc2)(Cc2ccccc2)c2ccccc21 | 96.7% (active)
23 | C[C@@H]1CN([C@H](C)CO)C(=O)Cc2cc(NC(=O)C3CCCCC3)ccc2O[C@@H]1CN(C)Cc1ccc(C(F)(F)F)cc1 | 101% (active)

Row | SMILES | inhibition
24 | COC(=O)Nc1nc2ccc(Sc3ccccc3)cc2[nH]1 | 114% (active)
25 | CC(C)NC(=O)Nc1ccc2c(c1)C(=O)N([C@H](C)CO)C[C@H](C)[C@@H](CN(C)S(C)(=O)=O)OCCCC[C@@H](C)O2 | 34%
26 | O=C(Nc1cccnc1)c1cc2c(s1)-c1ccccc1CC2 | 108% (active)
27 | Cc1c(CCC(=O)O)c(=O)oc2cc(OCc3ccc(Br)cc3)ccc12 | 19.3%
28 | CC(=O)c1cccc(NC(=O)CN(c2ccc(F)c(Cl)c2)S(C)(=O)=O)c1 | 13.8%
29 | COC(=O)c1cc(OC)c(OC)cc1NC(=O)COc1ccc(Cl)cc1 | 15.1%
30 | C[C@H]1CN([C@@H](C)CO)C(=O)c2cccc(NC(=O)NC3CCCCC3)c2O[C@H]1CN(C)CC1CCCCC1 | 15.4%
31 | Cc1nnc(SCC(=O)N2CCc3ccccc32)n1-c1ccccc1 | 10%
32 | C[C@@H]1CN([C@H](C)CO)C(=O)c2cccc(NC(=O)Nc3ccc(F)cc3)c2O[C@@H]1CN(C)Cc1ccc(C(F)(F)F)cc1 | 35.7%
33 | C[C@@H]1CN([C@H](C)CO)C(=O)c2cccc(NC(=O)c3nc4ccccc4s3)c2O[C@@H]1CN(C)Cc1ccc(Oc2ccccc2)cc1 | 54.9%
34 | C[C@@H]1CN([C@@H](C)CO)C(=O)c2cc(NC(=O)c3ccncc3)ccc2O[C@H]1CN(C)Cc1ccc(C(=O)O)cc1 | 19.8%
35 | COc1ccc(-c2cc(C(F)(F)F)n3nc(C(=O)NCCCN4CCOCC4)cc3n2)cc1OC | 2.66%
36 | CCN1CCN(S(=O)(=O)c2cc(OCC(N)=O)c(C)cc2Cl)CC1 | 12.8%
37 | COc1cc2c(cc1NC(=O)CN(C)S(=O)(=O)c1ccc(Br)cc1)oc1ccccc12 | -7.24%
38 | Cc1ccc(S(=O)(=O)Nc2cccc3c2O[C@@H](CN(C)CC2CCCCC2)[C@H](C)CN([C@@H](C)CO)C3=O)cc1 | 10.5%
39 | C[C@@H]1CN([C@H](C)CO)C(=O)c2cc(NS(=O)(=O)c3cccs3)ccc2O[C@H]1CN(C)Cc1ccncc1 | -4.5%
40 | COC(=O)C(C)N(C#N)c1nc(C)nc(C)n1 (stereo not drawn) | 113% (active)
41 | C[C@@H]1CN([C@@H](C)CO)C(=O)c2cc(NC(=O)Nc3ccccc3)ccc2O[C@H]1CN(C)S(=O)(=O)c1ccccc1 | -0.0629%
42 | C[C@H]1CN([C@@H](C)CO)C(=O)Cc2cc(N(C)C)ccc2O[C@@H]1CN(C)Cc1ccc(-c2ccccc2)cc1 | 65.8%
43 | COc1ccc(N(CC(=O)Nc2ccccc2F)S(C)(=O)=O)cc1 | 40.4%
44 | COc1ccc(C(=O)CSc2nc3ccc(OC)cc3[nH]2)cc1 | 3.9%
45 | C[C@@H]1CC[C@]2(C(=O)O)CC[C@]3(C)C(=CCC4[C@@]5(C)CC[C@H](O)[C@](C)(C(=O)O)C5CC[C@]43C)C2[C@]1(C)O (stereo partly drawn) | 29.2%
46 | O=[N+]([O-])c1ccc(NCCNCc2cccnc2)cc1 | -20%

Row | SMILES | inhibition
47 | C[C@@H]1CN([C@H](C)CO)C(=O)c2cccc(NC(=O)c3nc4ccccc4s3)c2O[C@@H]1CN(C)C | 6.43%
48 | CCOC(=O)c1nnn2c1nc(N1CCN(c3ccccc3)CC1)c1ccccc12 | 101% (active)
49 | Cc1noc(C)c1NC(=O)Nc1ccc2c(c1)CC(=O)N([C@H](C)CO)C[C@@H](C)[C@@H](CN(C)Cc1ccc(C(F)(F)F)cc1)O2 | 25.7%
50 | C[C@H]1CN([C@@H](C)CO)C(=O)Cc2cc(NC(=O)NC3CCCCC3)ccc2O[C@H]1CN(C)S(=O)(=O)c1ccccc1 | 0.581%
51 | COc1ccc(NC(=S)NCc2cc(C)n(C)n2)cc1OC | 6.06%
52 | C[C@@H]1CN([C@H](C)CO)C(=O)Cc2cc(NC(=O)c3ccncc3)ccc2O[C@@H]1CN(C)Cc1ccncc1 | -19.5%
53 | C[C@H]1CN([C@@H](C)CO)C(=O)c2cc(NC(=O)C3CC3)ccc2O[C@@H]1CN(C)Cc1ccc(Oc2ccccc2)cc1 | 16.2%
54 | S=c1nc2c(cnn2-c2ccccc2)c(Nc2ccccc2)[nH]1 | 12%
55 | O=c1cc(CSc2nnnn2-c2ccccc2)[nH]c(=S)[nH]1 | 33.9%
56 | Cc1ccc(C(=O)NC(NCc2ccco2)(C(F)(F)F)C(F)(F)F)cc1 | 39.2%
57 | C[C@@H]1CN([C@H](C)CO)C(=O)Cc2cc(NC(=O)CCN3CCOCC3)ccc2O[C@@H]1CN(C)S(C)(=O)=O | 5.67%
58 | C[C@@H]1CN([C@H](C)CO)C(=O)c2cccc(NC(=O)c3cnccn3)c2O[C@@H]1CN(C)Cc1ccncc1 | 13.1%
59 | COc1ccc(N(Cc2cc3ccccc3[nH]c2=O)C(=O)c2cccc(OC)c2)cc1 | -11%
60 | C[C@H]1CN([C@@H](C)CO)C(=O)c2cccc(NS(=O)(=O)c3ccccc3)c2O[C@@H]1CN(C)C(=O)Nc1ccc(C(F)(F)F)cc1 | -8.64%
61 | C[C@@H]1CN([C@H](C)CO)C(=O)Cc2cc(NC(=O)Cc3ccccc3)ccc2O[C@@H]1CN(C)Cc1ccccc1 | -13.8%
62 | Cc1noc(C)c1S(=O)(=O)Nc1ccc2c(c1)C(=O)N([C@@H](C)CO)C[C@@H](C)[C@H](CN(C)C(=O)Nc1cccc3ccccc13)O2 | 7.46%
63 | CCn1c(=O)c2c(n3c(SCC(N)=O)nnc13)-c1ccccc1CC21CCCCC1 | 98.7% (active)
64 | COc1ccc(C[C@H]2COC(=O)[C@@H]2Cc2ccc(O[C@@H]3O[C@H](CO)[C@@H](O)[C@H](O)[C@H]3O)c(OC)c2)cc1OC | 88.7% (active)
65 | COc1ccc(CN(C)C[C@H]2Oc3c(NC(=O)C4CC4)cccc3C(=O)N([C@@H](C)CO)C[C@H]2C)cc1 | -16.6%
66 | Cc1cccc(NC(=O)CSc2nnc(-c3ccccc3)n2C2CCCCC2)c1C | 22.3%
67 | C[C@H]1CN([C@@H](C)CO)C(=O)c2cc(NC(=O)Cn3cnnn3)ccc2O[C@@H]1CN(C)S(=O)(=O)c1cccs1 | -7.03%
68 | C[C@@H]1CN([C@@H](C)CO)C(=O)c2cccc(NC(=O)Nc3ccc(F)cc3)c2O[C@@H]1CN(C)C(=O)Nc1ccccc1 | 35.8%
